# From PubChem BioAssay (Tox21)
# Results filed as inconclusive are left out. Entries that show only a call come without a potency. Activity calls are given as the source filed them. Calls come from the whole dose curve; as a rule, active = well fitted cell-killing curve with a large enough effect in the repeat runs; inconclusive = weak or mixed curves, or effect the other way; inactive = flat fitted curve, though single readings scatter.
# Assay: Caspase-3/7 induction in HepG2 cells by small molecules, qHTS cell viability counter screen (AID 1346981); note: nearly all actives have a fitted effect of over 30% in size
# Conditions: CellTiter-Fluor fluorescence, 17 h; series mostly up to 92.4 µM
# Outline: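 Fluorescence read-out of live-cell protease activity (CellTiter-Fluor) after 1 hr with reagent. This was measured in the same wells as the caspase-3/7 luminescence, on HepG2 cells exposed to DMSO-dissolved compounds for 16 hr at 37 C.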
# Potency is the fitted concentration of half-maximal effect.
row,SMILES,Potency
1,[C-]1=CC=CC1.[Cl][Zr+2][Cl].c1cc[cH-]c1,inactive
2,C[C@@H]1CC2=CC(=O)CC[C@@H]2[C@H]2CC[C@@]3(C)[C@@H](CC[C@]3(C)O)[C@@H]21,inactive
3,CNC(=O)Oc1cc(C)cc(C(C)C)c1,inactive
4,C[C@]12CC[C@H]3[C@@H](CCC4=CC(=O)CC[C@@H]43)[C@@H]1CC[C@@H]2OC(=O)CCc1ccco1,inactive
5,CC(Cc1ccc2c(c1)OCO2)NO (configuration not stated),inactive
6,CCO/N=C(\CC)C1=C(O)CC(c2c(C)cc(C)cc2C)CC1=O (configuration not stated),inactive
7,COP(=S)(OC)Oc1ccc([N+](=O)[O-])c(C)c1,inactive
8,CC[C@]1(O)CC[C@H]2[C@@H]3CCC4=CCCC[C@@H]4[C@H]3CC[C@@]21C,inactive
9,CCOP(=S)(OCC)SC(CCl)N1C(=O)c2ccccc2C1=O (configuration not stated),inactive
10,Fc1ccc(C(OCCN2CCN(CCCc3ccccc3)CC2)c2ccc(F)cc2)cc1,23.7 µM (active)
11,COC(=O)c1cc(Oc2ccc(Cl)cc2Cl)ccc1[N+](=O)[O-],inactive
12,CC(C)=CC1C(C(=O)OC(C#N)c2cccc(Oc3ccccc3)c2)C1(C)C (configuration not stated),inactive
13,O=C(N[C@@H]1N=C(c2ccccc2F)c2cccc3c2N(CC3)C1=O)c1cc2ccccc2[nH]1,inactive
14,CCN1CCC2(CC1)COc1cc3c(cc12)N(C(=O)c1ccc(-c2ccc(-c4nnc(C)o4)cc2C)cc1)CC3,50.2 µM (active)
15,CC1(C)C(C=C(Cl)Cl)C1C(=O)OC(C#N)c1ccc(F)c(Oc2ccccc2)c1 (configuration not stated),inactive
16,CSC(=O)c1c(C(F)F)nc(C(F)(F)F)c(C(=O)SC)c1CC(C)C,inactive
17,CCc1cccc(C)c1N(C(=O)CCl)[C@@H](C)COC,inactive
18,CC#C[C@]1(O)CC[C@H]2[C@@H]3C[C@H](C)C4=CC(=O)CC[C@]4(C)[C@H]3CC[C@@]21C,inactive
19,ClC1=C(Cl)[C@]2(Cl)[C@H]3[C@H]([C@@H]4C=C[C@H]3C4)[C@@]1(Cl)C2(Cl)Cl,inactive
20,CCOC(=O)CCN(SN(C)C(=O)Oc1cccc2c1OC(C)(C)C2)C(C)C,inactive
21,COc1ccc2[nH]cc(CCN(C(C)C)C(C)C)c2c1,inactive
22,CCC(C)c1cccc(C(C)CC)c1O (configuration not stated),inactive
23,CCC(C)Nc1c([N+](=O)[O-])cc(C(C)(C)C)cc1[N+](=O)[O-] (configuration not stated),inactive
24,Cc1c([N+](=O)[O-])c(C)c([N+](=O)[O-])c(C(C)(C)C)c1[N+](=O)[O-],inactive
25,Oc1cc(Cl)cc(Cl)c1,inactive
26,C1=CCC=C1,inactive
27,Brc1ccc(Oc2ccc(Br)cc2Br)c(Br)c1,inactive
